# Source: PubChem BioAssay (NCATS)
# Inconclusive results are not listed. Calls of active or inactive are those of the source. Unless noted, calls come from the whole dose curve; as a rule, active = well fitted curve in the direction sought with a large enough effect; inconclusive = small, poorly fitted or top-dose-only effect, or another doubt; inactive = no such curve, though single readings can be large; an effect the other way counts as inactive or inconclusive.
# Legend:
# [1] = Quantitative High-Throughput drug screen in 47 multiple myeloma cell lines against the NCATS MIPE library collection: RPMI8226_ATCC cell viability assay (AID 1919871); conditions: RPMI8226 myeloma viability, CellTiter-Glo ATP luminescence, 48 h; series mostly up to 45.8 µM; note: nearly all actives have a fitted effect of over 30% in size; note: potency is the fitted concentration of half-maximal effect
# Summary of the method: (§1)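 Plated at 500 cells per well, myeloma lines received MIPE 4.0 compounds by pin tool. Following 48 h culture at 37 °C, CellTiter-Glo luminescence gave viability relative to DMSO and media-only controls.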
# [2] = Quantitative High-Throughput drug screen in 47 multiple myeloma cell lines against the NCATS MIPE library collection: KMS11_JCRBsus cell viability assay (AID 1919873); conditions: KMS11 myeloma viability, CellTiter-Glo ATP luminescence, 48 h; series mostly up to 45.8 µM; note: nearly all actives have a fitted effect of over 50% in size; note: potency is the fitted concentration of half-maximal effect
# Summary of the method: as §1
# [3] = Quantitative High-Throughput drug screen in 47 multiple myeloma cell lines against the NCATS MIPE library collection: KMS28BM_JCRB cell viability assay (AID 1919874); conditions: CellTiter-Glo ATP, 48 h; series mostly up to 45.8 µM; note: nearly all actives have a fitted effect of over 35% in size; note: potency is the fitted concentration of half-maximal effect
# Summary of the method: as §1
# [4] = Quantitative High-Throughput drug screen in 47 multiple myeloma cell lines against the NCATS MIPE library collection: OPM2_DSMZ cell viability assay (AID 1919872); conditions: OPM2 myeloma viability, CellTiter-Glo ATP luminescence, 48 h; series mostly up to 45.8 µM; note: nearly all actives have a fitted effect of over 30% in size; note: potency is the fitted concentration of half-maximal effect
# Summary of the method: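 CellTiter-Glo ATP luminescence gave viability after 48 h compound treatment at 37C of 500 multiple myeloma cells per well. Normalisation used DMSO-only wells as 100% and media-only wells as 0% viability; primary qHTS of approved and investigational drugs.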
# [5] = qHTS drug screen for cell cycle checkpoint inhibitors in PARPi-resistant BRCA-mutant ovarian cancer cell lines. (AID 1963452; calls by dose curve); conditions: PEO1/OlaR viability, CellTiter-Glo luminescence, 96 h, stronger effect = lower value
# Summary of the method: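 PEO1, PEO4 and PEO1/OlaR ovarian cancer cells, 600 per well, exposed 96 h at 37C to a dilution series. Viability read by CellTiter-Glo luminescence, normalized to DMSO and empty wells; activity summarized as Z-AUC.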
# [6] = qHTS for identification of novel therapeutic agents for treatment of microphthalmiaassociated transcription factor (MiT) renal cell carcinoma (RCC) (AID 1963991); conditions: CellTiter-Glo, 48 h, stronger effect = lower value
# Summary of the method: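 Three TFE3-fusion RCC lines (UOK109, UOK124, UOK145), 500 cells/well in complete medium, were treated with MIPE 4.0 compounds for 48 hours at 37 C. Viability was by CellTiter-Glo luminescence, normalized to DMSO (100%) and empty wells (0%); curves fitted over 11 concentrations.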
# [7] = molecular target: Cytochrome P450 3A4 (Homo sapiens) (UniProt P08684); test: qHTS for inhibitors of CYP3A4 against the NCATS DSHEA and TCM libraries (AID 1919971); conditions: recombinant CYP3A4 enzyme activity, luminescence qHTS; series mostly up to 34.1 µM;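 note: % is set by controls: 0 for no effect and ±100 for the full control effect; inhibition lowers luminescence from luciferin made by CYP3A4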
# Cytochrome P450 3A4 (Homo sapiens), sequence (P08684 whole entry, looked up): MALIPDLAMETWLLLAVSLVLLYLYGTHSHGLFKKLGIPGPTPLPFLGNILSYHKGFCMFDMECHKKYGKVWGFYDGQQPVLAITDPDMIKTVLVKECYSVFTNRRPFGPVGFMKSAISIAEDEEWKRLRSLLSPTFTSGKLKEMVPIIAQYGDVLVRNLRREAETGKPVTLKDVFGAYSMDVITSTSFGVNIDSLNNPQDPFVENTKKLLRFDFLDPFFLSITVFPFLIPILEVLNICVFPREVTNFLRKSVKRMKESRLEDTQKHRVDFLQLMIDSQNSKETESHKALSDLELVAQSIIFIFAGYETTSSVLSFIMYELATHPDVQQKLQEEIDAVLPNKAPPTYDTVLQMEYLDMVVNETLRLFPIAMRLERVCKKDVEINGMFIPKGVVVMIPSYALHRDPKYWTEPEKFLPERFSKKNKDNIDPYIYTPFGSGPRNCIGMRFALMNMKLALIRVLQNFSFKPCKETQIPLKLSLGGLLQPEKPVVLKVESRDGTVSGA
# Summary of the method: (§2)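 Light output from converted D-luciferin reports remaining CYP activity. Compounds preincubate with enzyme and substrate for 15 min; NADPH regeneration (1x final) runs the reaction for 30-45 min.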
# [8] = molecular target: Cytochrome P450 2D6 (Homo sapiens) (UniProt P10635); test: qHTS for inhibitors of CYP2D6 against the NCATS DSHEA and TCM libraries (AID 1919972); conditions: CYP2D6 enzymatic inhibition, luminescence qHTS; series mostly up to 34.1 µM; note: % is set by controls: 0 for no effect and ±100 for the full control effect
# Cytochrome P450 2D6 (Homo sapiens), sequence (P10635 whole entry, looked up): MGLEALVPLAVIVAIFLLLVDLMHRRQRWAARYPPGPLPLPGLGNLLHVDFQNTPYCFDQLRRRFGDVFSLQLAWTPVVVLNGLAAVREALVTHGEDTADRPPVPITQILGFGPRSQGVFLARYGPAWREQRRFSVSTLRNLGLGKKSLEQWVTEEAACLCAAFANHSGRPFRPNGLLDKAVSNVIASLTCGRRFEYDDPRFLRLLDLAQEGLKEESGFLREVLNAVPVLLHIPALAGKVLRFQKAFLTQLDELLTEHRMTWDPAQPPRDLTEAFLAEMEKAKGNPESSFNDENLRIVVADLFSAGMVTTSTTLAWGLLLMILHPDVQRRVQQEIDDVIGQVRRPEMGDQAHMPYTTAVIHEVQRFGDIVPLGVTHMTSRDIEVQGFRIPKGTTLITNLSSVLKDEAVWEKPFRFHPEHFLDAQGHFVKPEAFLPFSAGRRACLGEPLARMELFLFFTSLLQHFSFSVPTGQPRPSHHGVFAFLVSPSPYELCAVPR
# Summary of the method: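 Steps: enzyme plus luciferin substrate dispensed; test substances pinned; 15 min RT; 1x NADPH regenerating solution added, 30–45 min RT protected from light; detection reagent, 30 min RT; luminescence measured. Minus-enzyme wells as background.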
# [9] = molecular target: Cytochrome P450 2C9 (Homo sapiens) (UniProt P11712); test: qHTS for inhibitors of CYP2C9 against the NCATS DSHEA and TCM libraries (AID 1919973); conditions: recombinant CYP2C9 enzyme activity, luminescence; series mostly up to 34.1 µM;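 note: luminogenic pro-luciferin CYP2C9 substrate turned into luciferin with NADPH regeneration; % is set by controls: 0 for no effect and ±100 for the full control effect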
# Cytochrome P450 2C9 (Homo sapiens), sequence (P11712 whole entry, looked up): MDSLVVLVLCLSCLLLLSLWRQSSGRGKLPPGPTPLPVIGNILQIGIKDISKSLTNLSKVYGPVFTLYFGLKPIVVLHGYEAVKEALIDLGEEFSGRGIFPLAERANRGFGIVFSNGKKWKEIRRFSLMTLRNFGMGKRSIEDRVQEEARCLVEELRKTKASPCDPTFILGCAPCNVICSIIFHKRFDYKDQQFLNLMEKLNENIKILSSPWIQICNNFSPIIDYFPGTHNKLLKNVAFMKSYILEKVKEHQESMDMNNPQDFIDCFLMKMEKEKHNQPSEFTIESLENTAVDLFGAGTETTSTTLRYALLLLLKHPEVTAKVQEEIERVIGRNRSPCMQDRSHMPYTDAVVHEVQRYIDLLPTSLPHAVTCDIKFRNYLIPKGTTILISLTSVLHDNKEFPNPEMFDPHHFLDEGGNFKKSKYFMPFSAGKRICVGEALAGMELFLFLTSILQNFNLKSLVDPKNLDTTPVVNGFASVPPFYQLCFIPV
# Summary of the method: as §2
# [10] = KB-3-1 P-gp reporter qHTS against the NCATS DSHEA and TCM libraries (AID 1919975); conditions: KB-3-1 parental cells, CellTiter-Glo luminescence viability, 72 h; series mostly up to 26.1 µM; note: 0% is about no effect
# Summary of the method: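 Cell viability qHTS: 500 KB-3-1 cells/well, substances in titration, ~72 h, 37C; luminescent CellTiter-Glo read.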
# [11] = qHTS Counterscreen for compound interference against the NCATS DSHEA and TCM libraries (AID 1919978); conditions: firefly luciferase detection reagent interference, luminescence;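 note: compounds preincubated with 1 µM D-luciferin or buffer before detection reagent; % of control where 0% means no effect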
# Summary of the method: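 Interference check: test samples were incubated with D-luciferin (final 1 uM) or buffer only for 15 min, room temperature, in a qHTS titration up to 39.8 uM, then developed with detection reagent and read by luminescence.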
# [12] = Dual reporter qHTS for agonist of Pregnane X Receptor (hPXR) against the NCATS DSHEA and TCM libraries: Fluorescence readout (AID 1920058); conditions: PXR dual reporter cells; series mostly up to 40 µM; note: 0% is about no effect
# Summary of the method: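 Measures viability of the PXR reporter HepG2 line by protease-substrate fluorescence (405/540 nm), taken 1 h after CellTiter-Fluor addition. Substances are tested as concentration series over a ~24 h exposure, with rifampicin as agonist control.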
# [13] = molecular target: Nuclear receptor subfamily 1 group I member 2 (Homo sapiens) (UniProt O75469); test: Dual reporter qHTS for agonist of Pregnane X Receptor (hPXR) against the NCATS DSHEA and TCM libraries: Luminescence readout (AID 1920059); conditions: hPXR dual reporter cells, luciferase luminescence agonist; series mostly up to 40 µM; note: 0% is about no effect
# Nuclear receptor subfamily 1 group I member 2 (Homo sapiens), sequence (O75469 whole entry, looked up): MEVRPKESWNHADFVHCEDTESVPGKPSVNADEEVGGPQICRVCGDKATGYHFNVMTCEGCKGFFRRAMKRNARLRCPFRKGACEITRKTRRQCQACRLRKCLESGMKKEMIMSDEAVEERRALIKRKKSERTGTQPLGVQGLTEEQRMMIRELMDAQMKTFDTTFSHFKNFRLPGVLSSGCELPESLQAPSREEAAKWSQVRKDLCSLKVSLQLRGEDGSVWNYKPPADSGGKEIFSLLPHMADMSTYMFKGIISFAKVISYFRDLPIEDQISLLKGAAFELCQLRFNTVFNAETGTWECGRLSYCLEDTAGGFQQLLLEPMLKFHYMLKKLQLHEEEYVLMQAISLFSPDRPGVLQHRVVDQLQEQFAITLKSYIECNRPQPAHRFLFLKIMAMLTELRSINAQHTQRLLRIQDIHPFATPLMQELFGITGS
# Summary of the method: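 Luminescent PXR reporter read (ONE-Glo) after a CellTiter-Fluor viability read, following 24 h, 37C treatment of HepG2 cells stably carrying hPXR-Luc.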
# [14] = molecular target: Nuclear receptor subfamily 1 group I member 2 (Homo sapiens) (UniProt O75469); test: Dual reporter qHTS for antagonist of Pregnane X Receptor (hPXR) against the NCATS DSHEA and TCM libraries: Luminescence Readout (AID 1920060); conditions: hPXR dual reporter cells, luciferase luminescence, antagonist mode; series mostly up to 40 µM;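 note: HepG2 cells carrying hPXR luciferase reporter stimulated with rifampicin at 2 µM; 0% is about no effect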
# Summary of the method: (§3)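 hPXR-Luc HepG2 cells exposed 24 h at 37 C to compounds with 2 uM rifampicin in antagonist mode; luciferase luminescence measured by ONE-Glo, with CellTiter-Fluor viability read beforehand.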
# [15] = Dual reporter qHTS for antagonist of Pregnane X Receptor (hPXR) against the NCATS DSHEA and TCM libraries: Fluorescence Readout (AID 1920061); conditions: PXR dual reporter cells, antagonist mode; series mostly up to 40 µM; note: 0% is about no effect
# Summary of the method: as §3
# [16] = measured here: PEO1 parental Z-AUC
# [17] = TFE3-RCC UOK109 viability, measured here: UOK109 Z-AUC
# [18] = TFE3-RCC viability, measured here: UOK124 Z-AUC
# [19] = TFE3-RCC viability, measured here: UOK145 Z-AUC
structure (smiles),measurement,setting,value
NC(=O)c1cccc2[nH]c(-c3ccc([C@H]4CCCN4)cc3F)nc12,Potency,[1],inactive
same,Potency,[2],inactive
same,Potency,[3],inactive
O=C(O)CCC1CCC(c2cc(F)ccc2F)(S(=O)(=O)c2ccc(Cl)cc2)CC1 (configuration not stated),Potency,[1],inactive
same,Potency,[4],inactive
same,Z-AUC,[5],1.02 (inactive)
same,Z-AUC,[5]; [16],0.969
same,Z-AUC,[5]; measured here: PEO4 Z-AUC,0.83
CC#CCn1c(N2CCC[C@@H](N)C2)nc2c1c(=O)n(Cc1nc(C)c3ccccc3n1)c(=O)n2C,Potency,[1],inactive
same,Potency,[2],inactive
same,Potency,[3],inactive
same,Z-AUC,[5],-0.285 (inactive)
same,Z-AUC,[5]; [16],0.131
same,Z-AUC,[5]; measured here: PEO4 Z-AUC,-0.262
NC1=N[C@@]2(c3cc(NC(=O)c4ccc(F)cn4)ccc3F)COC[C@@H]2CS1,Potency,[1],inactive
same,Potency,[2],23.5 µM (active)
same,Potency,[3],18.7 µM (active)
CC(C)(C)C(=O)Oc1ccc2c(c1)nc(NC(=O)c1cccc([N+](=O)[O-])c1)n2CCCO,Potency,[1],18.7 µM (active)
same,Potency,[2],inactive
same,Potency,[3],inactive
same,Z-AUC,[5],-0.205 (inactive)
same,Z-AUC,[5]; [16],0.0755
same,Z-AUC,[5]; measured here: PEO4 Z-AUC,-0.141
CCc1ccc(C=C2SC(=S)NC2=O)cc1,Potency,[1],inactive
same,Potency,[4],inactive
same,Potency,[3],inactive
same,z-score,[6]; [17],-0.104
same,z-score,[6]; [18],0.457
same,z-score,[6]; [19],-0.976
O=C(CCN1CCN(C(=O)OCc2cc(Cl)cc(Cl)c2)CC1)c1ccc2[nH]c(=O)oc2c1,Potency,[1],inactive
same,Potency,[2],inactive
same,Potency,[3],inactive
same,Z-AUC,[5],0.428 (inactive)
same,Z-AUC,[5]; [16],0.576
same,Z-AUC,[5]; measured here: PEO4 Z-AUC,0.591
Nc1nc(F)nc2c1ncn2[C@@H]1O[C@H](COP(=O)(O)O)[C@@H](O)[C@H]1O,Potency,[1],inactive
same,Potency,[2],inactive
CC[C@H]1OC(=O)[C@H](C)C(=O)[C@H](C)[C@@H](O[C@H]2O[C@H](C)C[C@H](N(C)C)[C@@H]2O)[C@](C)(OC)C[C@@H](C)C(=O)[C@H](C)[C@H]2N(CCCCn3cnc(-c4cccnc4)c3)C(=O)O[C@]12C,Potency,[1],18.7 µM (active)
same,Potency,[2],16.6 µM (active)
same,Potency,[3],inactive
COC[C@@H](c1ccc(C(F)(F)F)cc1)N1CCN(C2(C)CCN(C(=O)c3c(C)ncnc3C)CC2)C[C@H]1C,Potency,[1],inactive
same,Potency,[2],inactive
same,Potency,[3],inactive
Cc1nc(N)sc1-c1ccnc(Nc2ccc(N3CCOCC3)cc2)n1,Potency,[1],11.8 µM (active)
same,Potency,[2],7.43 µM (active)
same,Potency,[3],16.6 µM (active)
same,Z-AUC,[5],-0.158 (inactive)
same,Z-AUC,[5]; [16],-0.029
same,Z-AUC,[5]; measured here: PEO4 Z-AUC,-0.545
CN(C)CCC=C1c2ccccc2COc2ccc(CC(=O)O)cc21,Potency,[1],inactive
same,Potency,[2],inactive
same,Potency,[3],inactive
Oc1ccc(C2CCN(c3ccnc4ccccc34)CC2)cc1O,Potency,[1],16.6 µM (active)
same,Potency,[2],18.7 µM (active)
same,Potency,[3],4.69 µM (active)
same,Z-AUC,[5],0.817 (inactive)
same,Z-AUC,[5]; [16],-0.32
same,Z-AUC,[5]; measured here: PEO4 Z-AUC,0.401
O=C(CCc1ccc(O)cc1)c1c(O)cc(O)cc1O[C@@H]1O[C@H](CO)[C@H](O)[C@H](O)[C@H]1O,Potency,[1],inactive
same,Potency,[4],9.35 µM (active)
same,z-score,[6]; [17],-0.101
same,z-score,[6]; [18],0.0784
same,z-score,[6]; [19],-0.273
CNC(=O)c1ccccc1Sc1ccc2c(C=Cc3ccccn3)n[nH]c2c1,Potency,[1],18.7 µM (active)
same,Potency,[2],1.18 µM (active)
same,Potency,[3],23.5 µM (active)
O=C(N[C@@H](c1ccccc1)[C@@H]1CCCCN1)c1cccc(C(F)(F)F)c1Cl,Potency,[1],1.66 µM (active)
same,Potency,[2],inactive
same,Potency,[3],inactive
same,Z-AUC,[5],0.7 (inactive)
same,Z-AUC,[5]; [16],0.513
same,Z-AUC,[5]; measured here: PEO4 Z-AUC,0.741
O=C(O)C(O)Cc1ccc(O)c(O)c1 (configuration not stated),Potency,[1],26.4 µM (active)
same,Potency,[4],11.8 µM (active)
same,Z-AUC,[5],0.82 (inactive)
same,Z-AUC,[5]; [16],1.05
same,Z-AUC,[5]; measured here: PEO4 Z-AUC,0.735
same,z-score,[6]; [17],0.888
same,z-score,[6]; [18],1.07
same,z-score,[6]; [19],1.23
Cc1c[nH]c(C=C2C(=O)Nc3ccccc32)c1CCC(=O)O,Potency,[1],inactive
same,Potency,[2],33.2 µM (active)
COc1cc(O)c2c(c1)C(=O)c1cc(C)cc(O)c1C2=O,Potency,[1],inactive
same,Potency,[4],inactive
same,outcome,[7],inactive
same,outcome,[8],inactive
same,outcome,[9],inactive
same,outcome,[10],inactive
same,max response,[11],1.06% (inactive)
same,outcome,[12],inactive
same,Potency,[13],inactive
same,outcome,[14],inactive
same,outcome,[15],inactive
same,z-score,[6]; [17],1.36
same,z-score,[6]; [18],1.13
same,z-score,[6]; [19],1.08
CC1(C)Cc2c(sc(NC(=S)NC(=O)c3ccccc3)c2C(=O)O)CO1,Potency,[1],inactive
same,Potency,[2],inactive
same,Potency,[3],inactive
same,Z-AUC,[5],-0.088 (inactive)
same,Z-AUC,[5]; [16],-0.241
same,Z-AUC,[5]; measured here: PEO4 Z-AUC,0.00999
